Drawing on PubChem BioAssay (NCATS), this text covers Potency, activation and activity change, negative = inhibition for 24 compounds.

Results filed as inconclusive are left out. Values without a mark were called inactive. Active and inactive are the calls of the source. Calls come from the whole dose curve; as a rule, active = well fitted curve in the direction sought with a large enough effect; inconclusive = small, poorly fitted or top-dose-only effect, or another doubt; inactive = no such curve, though single readings can be large; an effect the other way counts as inactive or inconclusive.

Experiment [1] has as its target Rap guanine nucleotide exchange factor 3 (Homo sapiens) (UniProt O95398). The experiment is described as follows: Confirmatory qHTS for antagonist of cAMP-regulated guanine nucleotide exchange factor 3 (EPAC1) (AID 1645880).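 For activity, negative = inhibition: plate controls were DMSO only for no effect and full effect of the ATA control for full effect.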 Note: nearly all actives have a fitted effect of over 55% in size. Note: potency is the fitted concentration of half-maximal effect. Conditions: EPAC1 Rap1B-BODIPY-GDP exchange, fluorescence; activity, negative = inhibition: at 115 µM (top of the series). The gist of the method: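 Nucleotide exchange uses 100 nM EPAC1, 250 nM RAP1B-BODIPY-GDP and 50 uM GDP, with compounds in a concentration-titration series. After 5 min at room temperature, fluorescence (480 nm ex/540 nm em) is read every 5 min for 30 min. Data are normalized to control ATA and DMSO.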
(Quantitative high-throughput screening tests each substance at several concentrations.)

For experiment [2] the target is unchanged. The experiment is described as follows: Confirmatory qHTS for agonist of cAMP-regulated guanine nucleotide exchange factor 3 (EPAC1) (AID 1645881).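 For activation: EPAC1 catalysed release of BODIPY-GDP from Rap1B seen as fluorescence loss; 100% = effect of cAMP agonist control.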 Note: nearly all actives have a fitted effect of over 75% in size. Note: potency is the fitted concentration of half-maximal effect.
Experiment [3] has as its target Rap guanine nucleotide exchange factor 4 (Homo sapiens) (UniProt Q8WZA2). The experiment is described as follows: Confirmatory qHTS for agonist of cAMP-regulated guanine nucleotide exchange factor 4 (EPAC2) (AID 1645884). For activation: % is set by controls: 0 for no effect and ±100 for the full control effect.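 Note: nucleotide exchange releases bodipy-GDP from Rap1 and this lowers its fluorescence; nearly all actives have a fitted effect of over 65% in size.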 Note: potency is the fitted concentration of half-maximal effect.
In experiment [4] the target is Rap guanine nucleotide exchange factor 3 (Homo sapiens) (UniProt O95398). The experiment is described as follows: Counterscreen qHTS for antagonist of cAMP-regulated guanine nucleotide exchange factor 3 (EPAC1) (AID 1645888).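 Note: fluorescence loss as bound BODIPY-GDP is released from Rap1B; % of control where 0% means no effect.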 Put shortly:
(§1)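 Measured: fluorescence of BODIPY-GDP bound to Rap1B, which falls as exchange proceeds. Conditions include 50 uM competing GDP, 5 and 30 min reads, and a later cAMP challenge for antagonist detection.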

For experiment [5] the target is unchanged. The experiment is described as follows: Counterscreen qHTS for agonist of cAMP-regulated guanine nucleotide exchange factor 3 (EPAC1) (AID 1645889). For activation: % of control where 0% means no effect. Note: nearly all actives have a fitted effect of over 40% in size. Note: potency is the fitted concentration of half-maximal effect. The gist of the method: as §1
In general terms: Counterscreens check selectivity or assay interference.

Sequence of Rap guanine nucleotide exchange factor 4 (Homo sapiens) (Q8WZA2 whole entry, looked up): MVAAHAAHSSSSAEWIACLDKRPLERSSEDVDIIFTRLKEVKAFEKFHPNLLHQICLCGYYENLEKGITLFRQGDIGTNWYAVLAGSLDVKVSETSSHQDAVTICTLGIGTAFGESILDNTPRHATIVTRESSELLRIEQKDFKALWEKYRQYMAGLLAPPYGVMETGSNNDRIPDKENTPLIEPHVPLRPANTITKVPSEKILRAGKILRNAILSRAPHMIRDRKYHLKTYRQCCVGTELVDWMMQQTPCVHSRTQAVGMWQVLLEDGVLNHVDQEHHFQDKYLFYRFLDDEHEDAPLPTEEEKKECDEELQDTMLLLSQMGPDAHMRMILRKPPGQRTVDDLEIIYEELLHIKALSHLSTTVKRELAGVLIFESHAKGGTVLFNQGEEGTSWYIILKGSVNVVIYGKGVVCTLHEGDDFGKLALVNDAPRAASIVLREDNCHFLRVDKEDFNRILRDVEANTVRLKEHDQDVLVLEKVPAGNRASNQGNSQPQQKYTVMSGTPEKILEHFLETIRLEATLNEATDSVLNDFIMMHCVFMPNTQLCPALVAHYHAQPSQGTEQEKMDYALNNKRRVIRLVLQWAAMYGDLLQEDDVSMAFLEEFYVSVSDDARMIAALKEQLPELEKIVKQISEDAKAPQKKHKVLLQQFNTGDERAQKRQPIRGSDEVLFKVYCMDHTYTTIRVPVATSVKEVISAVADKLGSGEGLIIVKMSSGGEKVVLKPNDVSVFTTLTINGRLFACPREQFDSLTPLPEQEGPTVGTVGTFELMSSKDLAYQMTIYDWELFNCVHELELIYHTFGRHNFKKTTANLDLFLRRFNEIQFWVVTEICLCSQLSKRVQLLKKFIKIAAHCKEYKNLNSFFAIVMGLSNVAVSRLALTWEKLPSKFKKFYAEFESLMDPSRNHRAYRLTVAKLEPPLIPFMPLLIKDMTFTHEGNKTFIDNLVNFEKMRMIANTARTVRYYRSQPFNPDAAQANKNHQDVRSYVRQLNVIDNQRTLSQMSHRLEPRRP
Sequence of Rap guanine nucleotide exchange factor 3 (Homo sapiens) (O95398 whole entry, looked up): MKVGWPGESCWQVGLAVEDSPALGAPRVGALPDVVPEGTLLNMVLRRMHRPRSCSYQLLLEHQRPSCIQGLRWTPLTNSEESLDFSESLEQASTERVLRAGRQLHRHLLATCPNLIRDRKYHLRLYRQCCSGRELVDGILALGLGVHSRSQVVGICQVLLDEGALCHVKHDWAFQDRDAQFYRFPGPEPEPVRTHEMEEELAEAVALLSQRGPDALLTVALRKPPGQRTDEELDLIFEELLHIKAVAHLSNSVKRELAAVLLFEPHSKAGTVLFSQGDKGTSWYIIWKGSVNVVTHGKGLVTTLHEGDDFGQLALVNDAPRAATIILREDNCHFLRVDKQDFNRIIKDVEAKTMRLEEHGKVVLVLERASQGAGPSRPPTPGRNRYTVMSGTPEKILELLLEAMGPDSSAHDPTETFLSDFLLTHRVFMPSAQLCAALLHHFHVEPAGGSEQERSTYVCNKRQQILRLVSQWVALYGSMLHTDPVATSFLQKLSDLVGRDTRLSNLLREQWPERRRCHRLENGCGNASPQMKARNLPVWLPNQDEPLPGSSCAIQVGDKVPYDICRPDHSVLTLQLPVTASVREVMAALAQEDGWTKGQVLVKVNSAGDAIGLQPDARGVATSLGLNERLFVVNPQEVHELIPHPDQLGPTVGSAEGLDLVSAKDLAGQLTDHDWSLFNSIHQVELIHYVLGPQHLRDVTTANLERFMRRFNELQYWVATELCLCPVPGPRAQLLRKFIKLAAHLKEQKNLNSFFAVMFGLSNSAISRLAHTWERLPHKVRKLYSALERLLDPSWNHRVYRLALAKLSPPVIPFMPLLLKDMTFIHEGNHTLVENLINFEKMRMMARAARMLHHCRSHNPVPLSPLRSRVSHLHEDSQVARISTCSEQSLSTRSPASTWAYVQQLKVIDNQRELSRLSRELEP

`CN1/C(=C\C=C(/C#N)C(=O)Nc2ccc(Cl)cc2)C(C)(C)c2ccccc21`: the Potency result in experiment [1], in experiment [4] and in experiment [5] was “inactive” throughout. Moreover, the Potency in experiment [2] and in experiment [3] was 100 µM (active) throughout.

As to `CC1(C)c2ccccc2N(CC(N)=O)C12C=Cc1ccccc1O2` (stereo not given), the Potency result in experiment [1] and in experiment [2] was “inactive” in each case. Also, the activation was -0.49% [at 17.1 µM, percent relative to cAMP agonist control] in experiment [3] and 10.1% [at 30.8 µM] in experiment [5]. Besides, the activity change, negative = inhibition in experiment [4] is 6.74% [at 30.8 µM].

For `O=C(c1ccccc1)c1cccc2ccccc12`, the Potency result in experiment [1] and in experiment [2] was “inactive” throughout. The activation was 6.02% [at 17.1 µM, percent relative to cAMP agonist control] in experiment [3] and 19% [at 30.8 µM] in experiment [5]. Also, the activity change, negative = inhibition in experiment [4] is -2.88% [at 30.8 µM].

Consider `O=C(Nc1ccc2nc3n(c(=O)c2c1)CCCCC3)c1c(F)ccc([N+](=O)[O-])c1F`, for which the Potency in experiment [1] was 15.1 µM (active). Besides, the Potency result in experiment [2], in experiment [3], in experiment [4] and in experiment [5] was “inactive” each time.

For `Cc1ccc(S(=O)(=O)N2[C@@H](c3ccc(F)cc3)C(C(=O)O)=CC[C@H]2c2ccc(C(C)C)cc2)cc1`, the Potency in experiment [1] is 75.7 µM (active). Besides, the Potency entry in experiment [2], in experiment [3], in experiment [4] and in experiment [5] was “inactive” throughout.

As to `O=C(N/N=C/c1ccccc1O)c1ccc2c(c1)OCO2`, the Potency entry in experiment [1], in experiment [2], in experiment [3], in experiment [4] and in experiment [5] was “inactive” each time.

In the case of `Cc1ccc(NS(=O)(=O)c2cccs2)cc1S(=O)(=O)N1CCCCCC1`, the Potency entry in experiment [1], in experiment [2], in experiment [3], in experiment [4] and in experiment [5] was “inactive” in each case.

As for `Cc1ccc(SCCSc2ncccn2)cc1`, the Potency entry in experiment [1] and in experiment [2] was “inactive” in each case. For the same compound, the activation in experiment [3] is -2.5% [at 17.1 µM, percent relative to cAMP agonist control]; in experiment [5], -4.72% [at 30.8 µM]. Moreover, the activity change, negative = inhibition in experiment [4] is -17.4% [at 30.8 µM].

Turning to `O=C(Nc1ccccc1Cc1ccccc1)c1ccccc1NS(=O)(=O)c1ccc(Cl)s1`, the Potency in experiment [1] is 22.4 µM (active). The Potency result in experiment [2] was “inactive”. Also, the activation in experiment [3] was 8.53% [at 17.1 µM, percent relative to cAMP agonist control]; in experiment [5] it was 8.31% [at 30.8 µM]. Further, in experiment [4], the activity change, negative = inhibition was -15.4% [at 30.8 µM].

In the case of `COc1ccc(N(C(=O)c2snc(C(N)=O)c2N)C(C(=O)NC2CCCC2)c2cccs2)cc1OC` (stereo not given), the Potency in experiment [1] is 33.8 µM (active). Further, the Potency result in experiment [2], in experiment [3], in experiment [4] and in experiment [5] was “inactive” in each case.

Turning to `O=C(c1ccccc1)c1cccc(C(=O)c2ccccc2)c1`, the Potency entry in experiment [1], in experiment [2], in experiment [3], in experiment [4] and in experiment [5] was “inactive” each time.

As to `COc1ccc(OC)c(C(C[N+](=O)[O-])c2c(C)cc3ccccn23)c1` (stereo not given), the Potency result in experiment [1], in experiment [2], in experiment [3], in experiment [4] and in experiment [5] was “inactive” each time.

Regarding `CC1CCN(c2oc(-c3ccccc3F)nc2C#N)CC1`, the Potency entry in experiment [1], in experiment [2], in experiment [3], in experiment [4] and in experiment [5] was “inactive” each time.

As for `Cc1cc(C(=O)c2ccc3ccccc3c2)c(C)o1`, the Potency result in experiment [1], in experiment [2], in experiment [3], in experiment [4] and in experiment [5] was “inactive” throughout.

On to `O=C(Cc1ccccc1)Nn1c(O)c(/C=C2\C=Nc3ccccc32)sc1=S`, for which the Potency result in experiment [1] and in experiment [4] was “inactive” in each case. Moreover, the Potency in experiment [2] is 112 µM (active); in experiment [3], 100 µM (active); in experiment [5], 39.8 µM (active).

With `Cc1ccc(S(=O)(=O)N2[C@@H](c3cccc(Cl)c3)C(C(=O)O)=CC[C@H]2c2ccc(Cl)c(Cl)c2)cc1`, the Potency in experiment [1] was 67.5 µM (active). The Potency result in experiment [2], in experiment [3], in experiment [4] and in experiment [5] was “inactive” in each case.

For the compound `COc1ccc2nc(N3C(=O)C(O)=C(C(=O)c4ccco4)C3c3ccc(C)o3)sc2c1` (stereo not given), in experiment [1], the Potency is 26.9 µM (active). The Potency entry in experiment [2], in experiment [3], in experiment [4] and in experiment [5] was “inactive” throughout.

Turning to `COc1cc(C(c2c(C(=O)O)[nH]c3ccccc23)c2c(C(=O)O)[nH]c3ccccc23)ccc1OCc1ccccc1`, the Potency in experiment [1] was 15.1 µM (active). In addition, the Potency result in experiment [2], in experiment [3], in experiment [4] and in experiment [5] was “inactive” in each case.

Consider `COc1ccc(C2=CC(=O)OC3(CCCCC3)O2)cc1`, for which the Potency entry in experiment [1] and in experiment [2] was “inactive” each time. The activation is 5.5% [at 17.1 µM, percent relative to cAMP agonist control] in experiment [3] and 7.07% [at 30.8 µM] in experiment [5]. Besides, in experiment [4], the activity change, negative = inhibition is -23.4% [at 30.8 µM].

Take `CCOC(=O)c1c(NC(=O)/C=C/c2ccc3c(c2)OCO3)sc(C)c1CC`: the Potency result in experiment [1], in experiment [2], in experiment [3], in experiment [4] and in experiment [5] was “inactive” each time.

`Cc1ccc(Cl)cc1N1CCN(C(=O)c2cccc3c(=O)c(C)c(-c4ccccc4)oc23)CC1`: the Potency entry in experiment [1] and in experiment [2] was “inactive” each time. Further, the activation in experiment [3] was 13% [at 17.1 µM, percent relative to cAMP agonist control]; in experiment [5], 25.9% [at 30.8 µM]. Moreover, in experiment [4], the activity change, negative = inhibition is -10.3% [at 30.8 µM].

As to `Cc1nnc(SCc2ccccc2CSc2nnc(C)s2)s1`, the Potency result in experiment [1], in experiment [2], in experiment [3], in experiment [4] and in experiment [5] was “inactive” in each case.

On to `Cc1ccc(Cc2c(-c3cccc(Cl)c3)nc3ccc(Br)cn23)cc1`, for which the Potency in experiment [1] was 75.7 µM (active). Further, the Potency result in experiment [2], in experiment [3], in experiment [4] and in experiment [5] was “inactive” throughout.

`C#CCOc1nc(C)cc(C)c1S(=O)(=O)c1ccccc1C`: the Potency result in experiment [1] and in experiment [2] was “inactive” throughout. The activation in experiment [3] is -13.7% [at 17.1 µM, percent relative to cAMP agonist control]; in experiment [5] it was -3.33% [at 30.8 µM]. The activity change, negative = inhibition in experiment [4] is -7.83% [at 30.8 µM].
